# Assay results from PubChem BioAssay (NCATS).
# Results filed as inconclusive are left out. Where a call stands in place of a potency, no number is given. Calls of active or inactive are those of the source. Calls come from the whole dose curve; as a rule, active = well fitted curve in the direction sought with a large enough effect; inconclusive = small, poorly fitted or top-dose-only effect, or another doubt; inactive = no such curve, though single readings can be large; an effect the other way counts as inactive or inconclusive. Peptide text beside a SMILES is read from it. * marks the point of attachment. Hexanoyl = CCCCCC(=O)*
# Assays:
# [1] = HEK-293 Cancer Cell Toxicity qHTS against the NCATS CANVASS Library (AID 1347355); note: nearly all actives have a fitted effect of over 65% in size; note: potency is the fitted concentration of half-maximal effect; for outcome: series mostly up to about 46 µM
# Procedure, shortened: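 Toxicity was measured as CellTiter-Glo luminescence after 72 h exposure to an 11-point compound series. Compound was added to 1000 cells/well 4 h after seeding.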
# [2] = HPAF-II 24hr Apoptosis Induction qHTS against the NCATS CANVASS Library (AID 1347356)
# Procedure, shortened: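 Caspase-Glo 3/7 luminescence, read after 15 min room-temperature development, measures apoptosis in HPAF-II cells treated 24 h at 37 degrees C with an 11-point concentration series; 500 cells/well; doxorubicin control.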
# [3] = HEK293 18hr Apoptosis Induction qHTS against the NCATS CANVASS Library (AID 1347357)
# Procedure, shortened: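 Caspase-Glo 3/7 luminescence (15 min, room temperature) measured apoptosis after an 18-hour, 37 degrees C exposure of HEK293 cells (500 cells/well) to compounds in 11 points.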
# [4] = HPAF-II 12hr Apoptosis Induction qHTS against the NCATS CANVASS Library (AID 1347358)
# Procedure, shortened: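 Caspase-3/7 activation by DEVD-substrate luminescence (Caspase-Glo 3/7, 15 min, room temperature) after a 12-hour compound exposure in 11 concentrations, of HPAF-II pancreatic cells seeded at 500/well in DMEM with 10% FBS.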
# [5] = HPAF-II 18hr Apoptosis Induction qHTS against the NCATS CANVASS Library (AID 1347360)
# Procedure, shortened: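 Caspase-3/7 activation was measured with luminescent Caspase-Glo 3/7 reagent (15 min, RT) in HPAF-II cancer cells (500 cells/well). Before detection, cells had been treated for 18 h at 37 C with compounds (11 points).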
# [6] = HEK293 12hr Apoptosis Induction qHTS against the NCATS CANVASS Library (AID 1347361)
# Procedure, shortened: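 HEK293 cells (500/well, DMEM + 10% FBS) were exposed to natural products across an 11-point series for 12 hours at 37 degrees C. Caspase-3/7 activity was then measured with DEVD luciferase luminescence after 15 min at room temperature.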
# [7] = KB-3-1 Cancer Cell Toxicity qHTS against the NCATS CANVASS Library (AID 1347366); note: nearly all actives have a fitted effect of over 75% in size; note: potency is the fitted concentration of half-maximal effect
# Procedure, shortened: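 CellTiter-Glo luminescence measured viability after 72 h at 37C. KB-3-1 cells were seeded at 500 per well in DMEM/10% FBS.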
# [8] = qHTS for ATAD5 Agonist screened against the NCATS CANVASS Library (AID 1347367);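 note: luciferase reporter driven by ATAD5 which rises upon DNA damage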
# Procedure, shortened: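 Genotoxicity via ATAD5-luciferase luminescence after 16 h compound exposure (11-point series) at 37C in HEK293T-ATAD5 cells. CellTiter-Fluor viability read precedes the luminescence read; MMS serves as positive control.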
# [9] = G06 Cancer Cell Toxicity qHTS against the NCATS CANVASS Library (AID 1347368); note: nearly all actives have a fitted effect of over 60% in size; note: potency is the fitted concentration of half-maximal effect
# Procedure, shortened: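 Viability measured by CellTiterGlo ATP luminescence after 72 hr at 37C, 5% CO2. Canine G06 glioma cells plated at 500/well. Compounds tested as 11-point qHTS titrations.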
# [10] = MCF7 Cancer Cell Toxicity qHTS against the NCATS CANVASS Library (AID 1347369); note: potency is the fitted concentration of half-maximal effect
# Procedure, shortened: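 Cytotoxicity was measured as CellTiterGlo luminescence (ATP) after 72 h at 37 °C. The cells were MCF7 at 500 per well, with an 11-point compound concentration series.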
# [11] = qHTS for ATAD5 Antagonist screened against the NCATS CANVASS Library (AID 1347370); note: nearly all actives have a fitted effect of over 65% in size; note: potency is the fitted concentration of half-maximal effect
# Procedure, shortened: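 Compounds (11-point) co-dosed with 10 µM 5-FUrd for 16 h at 37 °C onto HEK293T-ATAD5 luciferase reporter cells. Viability measured by CellTiter-Fluor fluorescence, then ATAD5 reporter signal by luminescence.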
# [12] = target: Nuclear receptor subfamily 1 group I member 3 (Homo sapiens) (UniProt Q14994); test: qHTS for Constitutive Androstane Receptor (CAR) Agonist screened against the NCATS CANVASS Library (AID 1347373);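 note: every well also contained 1.5 µM PK11195 alongside the test compound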
# Procedure, shortened: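 Agonist mode with 1.5uM PK11195 present: compounds for 24hr on HepG2-hCAR-CYP2B6 cells. CellTiter-Fluor fluorescence (ex 405, em 540 nm) gives viability; ONE-Glo luminescence reports CAR activation.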
# [13] = 10-beta competent E. coli microbial cell viability qHTS against the NCATS CANVASS Library (AID 1347376); note: series mostly up to about 46 µM
# Procedure, shortened: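 Read-out: BacTiter-Glo ATP luminescence, taken 20 min after reagent addition. Beforehand, 10-beta competent E. coli at 0.2 OD had been incubated overnight at 37C with compounds at 11 concentrations.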
# [14] = qHTS for H2AX Agonists against the NCATS CANVASS Library (AID 1347378); note: potency is the fitted concentration of half-maximal effect
# Procedure, shortened: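 Phospho-H2AX (S139) in CHO-K1 lysates measured by HTRF, reported as 665/615 nm emission ratio after 24 hr antibody incubation at room temperature. Cells were first treated with a compound series for 3 hr at 37C (0.76% DMSO final).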
# [15] = Inflammasome Signaling qHTS Counterscreen: IL-1-beta AlphaLISA counterscreen against the NCATS CANVASS Library (AID 1347381);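 note: cell-free check with purified IL-1β in medium and no THP-1 cells; series mostly up to about 57 µM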
# Procedure, shortened: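 Purified IL-1-beta (4 pg/well) + compound, 11-pt conc. series; acceptor beads 6 ug/mL + biotin-Ab 0.6 nM final, 1 h RT; SA-donor 24 ug/ml final, 30 min dark RT; read ex 680/em 615.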
# [16] = qHTS for Activators of p53 Stress Response Pathway screened against the NCATS CANVASS Library (AID 1347388)
# Procedure, shortened: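 p53RE-bla HCT-116 cells (4000/well) were plated 5 h at 37C, exposed to compounds for 16 h at 37C over an 11-point concentration series, then loaded with CCF4 for 2 h at room temperature; 460/530 nm emission ratio read.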
# [17] = qHTS assay for small molecule disruptors of mitochondrial membrane potential screened against the NCATS CANVASS Library (AID 1347389); note: series mostly up to about 46 µM; nearly all actives have a fitted effect of over 60% in size
# Procedure, shortened: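 Mitochondrial membrane potential in HepG2: 1 h compound treatment (11-point concentration series), 30 min m-MPI dye at 37C, then dual fluorescence of J-aggregates (ex 540/em 590) and monomers (ex 490/em 535); lower red/green ratio indicates depolarization.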
# [18] = Secretion counterscreen for inhibitors of the SERCaMP assay screened against the NCATS CANVASS Library (AID 1347390);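 note: light from luciferase secreted into medium read as a measure of general secretion; series mostly up to about 77 µM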
# Procedure, shortened: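 Counterscreen for secretory-pathway interference: after 4 h attachment, SH-SY5Y-GLuc cells were exposed 20 hours to compounds (final 0.001 - 77 uM), then coelenterazine added and GLuc luminescence recorded; Brefeldin A served as control.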
# [19] = Viability qHTS for inhibitors of the SERCaMP assay screened against the NCATS CANVASS Library (AID 1347400); note: series mostly up to about 92 µM; nearly all actives have a fitted effect of over 70% in size
# Procedure, shortened: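 CellTiter-Glo luminescence measured cytotoxicity after 48 h at 37C of compound treatment (11-point series). Cells were SH-SY5Y-GLuc SERCaMP MJH297 derivatives, seeded at 1000 per well 4 h beforehand.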
# [20] = Redox Reaction Profiling qHTS: Assay Interference Panel against the NCATS CANVASS Library (AID 1347401)
# Procedure, shortened: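 Quantitative HTS over an 11-point series was run in HEPES pH 7.3 with 50 mM NaCl, 200 uM DTT and 5 uM resazurin. Initial and 15-min resorufin fluorescence readings were taken.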
# Chain of Nuclear receptor subfamily 1 group I member 3 (Homo sapiens) (Q14994 whole entry, looked up): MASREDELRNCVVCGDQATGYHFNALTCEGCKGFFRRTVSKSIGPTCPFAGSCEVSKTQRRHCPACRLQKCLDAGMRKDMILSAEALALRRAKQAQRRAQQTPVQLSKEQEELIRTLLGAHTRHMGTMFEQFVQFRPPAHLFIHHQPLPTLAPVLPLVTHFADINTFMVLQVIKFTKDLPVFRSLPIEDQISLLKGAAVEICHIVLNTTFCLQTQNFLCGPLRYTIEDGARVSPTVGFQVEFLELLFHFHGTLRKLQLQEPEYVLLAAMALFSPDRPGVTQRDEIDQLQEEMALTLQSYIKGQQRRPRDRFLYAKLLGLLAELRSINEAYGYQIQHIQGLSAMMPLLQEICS
SMILES,Potency [1],outcome [2],Potency [3],Potency [4],Potency [5],outcome [6],Potency [7],Potency [8],Potency [9],Potency [10],Potency [11],Potency [12],outcome [13],Potency [14],outcome [15],Potency [16],Potency [17],Potency [18],Potency [19],Potency [20]
CN1C(=O)C(=O)N2C(=C[C@]3(c4c[nH]c5ccccc45)c4ccccc4N[C@H]23)C1=O,inactive,inactive,inactive,inactive,inactive,inactive,inactive,inactive,inactive,inactive,inactive,inactive,inactive,inactive,inactive,inactive,inactive,inactive,inactive,inactive
C=C1C[C@]23C=CC(=O)[C@@](C)(CCCC(C)C(=O)N[C@@H](CO)C(=O)O)[C@@H]2C[C@@H]1CC3 (stereo partly specified),inactive,inactive,inactive,inactive,inactive,inactive,inactive,inactive,inactive,inactive,inactive,inactive,inactive,inactive,inactive,inactive,inactive,inactive,inactive,inactive
C=C(Cl)[C@](Cl)(CBr)CC[C@@H](Br)C(C)(C)Cl,9.35 µM (active),inactive,inactive,inactive,inactive,inactive,20.9 µM (active),inactive,inactive,6.59 µM (active),23.4 µM (active),inactive,inactive,4.86 µM (active),inactive,inactive,inactive,inactive,inactive,inactive
COC(=O)c1cccc2oc(-c3cccc4oc(-c5c(C)cccc5O)nc34)nc12,inactive,inactive,inactive,inactive,inactive,inactive,inactive,inactive,–,inactive,8.31 µM (active),–,inactive,inactive,inactive,inactive,–,inactive,inactive,inactive
CC(C)=CCCC(C)(O)[C@H]1CC=C(C)C(O)C1 (stereo partly specified),inactive,inactive,inactive,inactive,inactive,inactive,inactive,inactive,inactive,inactive,inactive,inactive,inactive,inactive,inactive,inactive,inactive,inactive,inactive,inactive
CCCCCC(=O)N[C@@H](CC(C)C)C(=O)N[C@H](C=O)CCC(=O)O (Hexanoyl-Leu-Glu-aldehyde),inactive,inactive,inactive,inactive,inactive,inactive,inactive,inactive,inactive,inactive,inactive,inactive,inactive,inactive,inactive,inactive,inactive,inactive,inactive,inactive
C[C@@]12CCC[C@@](C)(C(=O)OP(=O)(O)OC[C@H]3O[C@@H](n4cnc5c(N)ncnc54)[C@H](O)[C@@H]3O)[C@H]1C[C@@H](O)[C@@]13C[C@@H](CC[C@@H]21)[C@](C)(O)C3,inactive,inactive,inactive,inactive,inactive,inactive,inactive,inactive,14.8 µM (active),inactive,inactive,inactive,inactive,–,inactive,inactive,inactive,inactive,inactive,–
C/C=C/[C@H]1[C@H]2C(=O)c3c(O)c(C)c(O)c(C)c3[C@]1(C(=O)O)C(=O)C=C2C,inactive,inactive,inactive,inactive,inactive,inactive,inactive,inactive,inactive,inactive,inactive,inactive,inactive,inactive,inactive,inactive,inactive,inactive,inactive,inactive
C/C=C1/C2=CCCN3C(=O)O[C@H]([C@H]1O)[C@H]23,inactive,inactive,inactive,inactive,inactive,inactive,inactive,inactive,inactive,–,inactive,inactive,–,–,inactive,inactive,inactive,inactive,inactive,inactive
CC(C)=CCC[C@]1(C)[C@H]2CC(=O)[C@@]3(CO3)[C@@H]1C2,inactive,inactive,inactive,inactive,inactive,inactive,inactive,inactive,inactive,inactive,inactive,inactive,inactive,inactive,inactive,inactive,inactive,inactive,inactive,inactive
C=C1[C@@]2(C)CC3C4(C)CCC(O)C(C)(C)C4CCC3(C)[C@]1(C(=O)OC)C(=O)C(C)(O)C2=O (stereo partly specified),inactive,inactive,inactive,inactive,inactive,inactive,inactive,inactive,inactive,inactive,inactive,inactive,inactive,inactive,inactive,inactive,inactive,–,inactive,inactive
